Inconclusive results are not listed. Activity calls are given as the source filed them. Rule for the calls: active = hit-call score of the fitted dose curve at least 0.9, where 1 is the maximum; inconclusive = response in the unintended direction; inactive = score below 0.9.
Read-out: xenobiotic metabolism (CYP1A2), CYP1A2 (gene 1544)
Assay: CLD_CYP1A2_24hr: CellzDirect (CLD) Gene Expression Assay for xenobiotic metabolism (CYP1A2) at 24 hours (AID 2283683)
Procedure, shortened: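 CYP1A2 mRNA induction measured by quantitative nuclease protection (chemiluminescent) in human primary hepatocytes 24 h after multi-concentration chemical dosing with daily fresh solutions. DMSO (0.2%) baseline; positive-direction fitting; morphology-based cytotoxicity noted.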

Sequence of Glyceraldehyde-3-phosphate dehydrogenase (Homo sapiens) (P04406 whole entry, looked up): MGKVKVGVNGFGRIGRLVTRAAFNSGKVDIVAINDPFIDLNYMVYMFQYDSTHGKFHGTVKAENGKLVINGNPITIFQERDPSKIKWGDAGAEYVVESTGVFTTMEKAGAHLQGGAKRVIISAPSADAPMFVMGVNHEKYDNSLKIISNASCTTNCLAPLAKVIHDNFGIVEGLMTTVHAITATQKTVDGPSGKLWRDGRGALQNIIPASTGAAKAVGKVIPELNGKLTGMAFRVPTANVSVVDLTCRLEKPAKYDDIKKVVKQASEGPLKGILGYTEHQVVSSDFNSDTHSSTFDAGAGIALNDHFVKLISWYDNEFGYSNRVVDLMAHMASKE

With `Clc1ccccc1-c1nnc(-c2ccccc2Cl)nn1` as the compound, how does the AC50 read?
Its AC50 is 4.38 µM (active).

For `O=C(O)COc1ccc(Cl)cc1Cl`, which outcome is on record?
The outcome was “inactive”.

`O=S(=O)(O)C(F)(F)C(F)(F)C(F)(F)C(F)(F)C(F)(F)C(F)(F)C(F)(F)C(F)(F)F` was tested. Which outcome did it give?
Its outcome is “inactive”.

`CCN(CC)C(=O)SCc1ccc(Cl)cc1` was tested. Which outcome did it give?
Its outcome is “inactive”.

Which outcome does the source give for `[2H]C1([2H])[n+]2ccccc2-c2cccc[n+]2C1([2H])[2H]` here?
Its outcome is “inactive”.

For `OCCOc1ccccc1`, which outcome is on record?
The outcome was “inactive”.

For `CCOCN(C(=O)CCl)c1c(C)cccc1CC`, which AC50 is on record?
The AC50 was 0.333 µM (active).

`COC(=O)c1ccccc1CS(=O)(=O)NC(=O)Nc1nc(OC)cc(OC)n1` was tested. Which AC50 did it give?
Its AC50 is 20 µM (active).

`CNC(=O)Oc1cccc(N=CN(C)C)c1` was tested. Which outcome did it give?
The outcome was “inactive”.

Which outcome does the source give for `C#CCN1C(=O)COc2cc(F)c(N3C(=O)C4=C(CCCC4)C3=O)cc21` here?
Its outcome is “inactive”.

Which AC50 does the source give for `CC(C)(C)C(O)C(Oc1ccc(Cl)cc1)n1cncn1` (stereo unspecified) here?
Its AC50 is 2.95 µM (active).

Which outcome does the source give for `CCC(C)(C)C(=O)OC1=C(c2ccc(Cl)cc2Cl)C(=O)OC12CCCCC2` here?
Its outcome is “inactive”.

`CCOC1Oc2ccc(OS(C)(=O)=O)cc2C1(C)C` (stereo unspecified) was tested. Which outcome did it give?
Its outcome is “inactive”.

How did the outcome turn out when `CNC(=O)Oc1ccccc1OC(C)C` was run?
Its outcome is “inactive”.

With `CNC(=O)CSP(=S)(OC)OC` as the compound, how does the outcome read?
The outcome was “inactive”.

With `CC1(c2ccc(Oc3ccccc3)cc2)OC(=O)N(Nc2ccccc2)C1=O` (stereo unspecified) as the compound, how does the outcome read?
Its outcome is “inactive”.

With `CCCN(CCOc1c(Cl)cc(Cl)cc1Cl)C(=O)n1ccnc1` as the compound, how does the AC50 read?
The AC50 was 0.378 µM (active).

With `N#CN` as the compound, how does the outcome read?
Its outcome is “inactive”.

How did the outcome turn out when `Cc1cc(C)nc(NC(=O)NS(=O)(=O)c2ccccc2C(=O)OC2COC2)n1` was run?
Its outcome is “inactive”.

Which outcome does the source give for `O=C(O)C(F)(F)C(F)(F)C(F)(F)C(F)(F)C(F)(F)C(F)(F)C(F)(F)F` here?
The outcome was “inactive”.

With `CC(C)(C)C(O)/C(=C\c1ccc(Cl)cc1Cl)n1cncn1` (stereo unspecified) as the compound, how does the AC50 read?
Its AC50 is 0.825 µM (active).

`COC(=O)c1ccccc1S(=O)(=O)NC(=O)Nc1nc(C)nc(OC)n1` was tested. Which AC50 did it give?
Its AC50 is 3.08 µM (active).

Read-out: HMG-CoA synthase (HMGCS2), HMGCS2 (gene 3158)
Assay: CLD_HMGCS2_24hr: CellzDirect (CLD) Gene Expression Assay for HMG-CoA synthase (HMGCS2) at 24 hours (AID 2283691)
Procedure, shortened: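 qNPA with S1 nuclease digestion and chemiluminescent detection gave HMGCS2 transcript levels, fitted upward against 0.2% DMSO vehicle. Cultured human hepatocytes (two donors) received fresh compound daily and were harvested at 24 h; phase-contrast morphology flagged cytotoxicity.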

How did the AC50 turn out when `O=C(O)COc1ccc(Cl)cc1Cl` was run?
Its AC50 is 0.0225 µM (active).

`[2H]C1([2H])[n+]2ccccc2-c2cccc[n+]2C1([2H])[2H]` was tested. Which outcome did it give?
Its outcome is “inactive”.

How did the outcome turn out when `OCCOc1ccccc1` was run?
The outcome was “inactive”.

With `CNC(=O)Oc1cccc(N=CN(C)C)c1` as the compound, how does the outcome read?
The outcome was “inactive”.

`C#CCN1C(=O)COc2cc(F)c(N3C(=O)C4=C(CCCC4)C3=O)cc21` was tested. Which outcome did it give?
Its outcome is “inactive”.

Which outcome does the source give for `Oc1ccc(Cl)cc1Cc1ccccc1` here?
The outcome was “inactive”.

Which outcome does the source give for `CNC(=O)CSP(=S)(OC)OC` here?
The outcome was “inactive”.

`O=C(O)C(F)(F)C(F)(F)C(F)(F)C(F)(F)C(F)(F)C(F)(F)C(F)(F)F` was tested. Which outcome did it give?
Its outcome is “inactive”.

With `COC(=O)c1ccccc1S(=O)(=O)NC(=O)Nc1nc(C)nc(OC)n1` as the compound, how does the outcome read?
The outcome was “inactive”.

Read-out: Glyceraldehyde-3-phosphate dehydrogenase (Homo sapiens) (UniProt P04406)
Assay: CLD_GAPDH_24hr: CellzDirect (CLD) Gene Expression Assay for Baseline Control (Glyceraldehyde 3-phosphate dehydrogenase) at 24 hours (AID 2283692)
Procedure, shortened: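 GAPDH baseline-control readout: qNPA chemiluminescent mRNA signal in human primary hepatocytes harvested 24 h after daily dosing, normalised to 0.2% DMSO with positive fitting direction; cytotoxicity annotated by phase-contrast morphology.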

With `O=C(O)COc1ccc(Cl)cc1Cl` as the compound, how does the outcome read?
Its outcome is “inactive”.

For `O=S(=O)(O)C(F)(F)C(F)(F)C(F)(F)C(F)(F)C(F)(F)C(F)(F)C(F)(F)C(F)(F)F`, which outcome is on record?
Its outcome is “inactive”.

How did the outcome turn out when `[2H]C1([2H])[n+]2ccccc2-c2cccc[n+]2C1([2H])[2H]` was run?
The outcome was “inactive”.

Which outcome does the source give for `OCCOc1ccccc1` here?
The outcome was “inactive”.

`CCOCN(C(=O)CCl)c1c(C)cccc1CC` was tested. Which outcome did it give?
The outcome was “inactive”.

For `COC(=O)c1ccccc1CS(=O)(=O)NC(=O)Nc1nc(OC)cc(OC)n1`, which outcome is on record?
Its outcome is “inactive”.

With `CNC(=O)Oc1cccc(N=CN(C)C)c1` as the compound, how does the outcome read?
The outcome was “inactive”.

How did the outcome turn out when `C#CCN1C(=O)COc2cc(F)c(N3C(=O)C4=C(CCCC4)C3=O)cc21` was run?
The outcome was “inactive”.

With `Oc1ccc(Cl)cc1Cc1ccccc1` as the compound, how does the outcome read?
The outcome was “inactive”.

For `CNC(=O)Oc1ccccc1OC(C)C`, which outcome is on record?
The outcome was “inactive”.

With `CNC(=O)CSP(=S)(OC)OC` as the compound, how does the outcome read?
Its outcome is “inactive”.

For `N#CN`, which outcome is on record?
The outcome was “inactive”.

How did the outcome turn out when `Cc1cc(C)nc(NC(=O)NS(=O)(=O)c2ccccc2C(=O)OC2COC2)n1` was run?
Its outcome is “inactive”.

`O=C(O)C(F)(F)C(F)(F)C(F)(F)C(F)(F)C(F)(F)C(F)(F)C(F)(F)F` was tested. Which outcome did it give?
Its outcome is “inactive”.

Which outcome does the source give for `COC(=O)c1ccccc1S(=O)(=O)NC(=O)Nc1nc(C)nc(OC)n1` here?
The outcome was “inactive”.

Source: PubChem BioAssay (EPA / NIEHS)
